Cruzain inh noDet = cruzain (T. cruzi) inhibition without detergent | purified cruzain, Z-FR-AMC fluorescence, no detergent | Potency, µM, for the others: max response, negative = inhibition, hits mostly inhibitors | actives 2.3% (n = 200,000);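 also: plate controls were enzyme without inhibitor for no effect and buffer without enzyme for full effect; nearly all actives have a fitted effect of over 40% in size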
Target sequence (P25779 123-467 limits assumed): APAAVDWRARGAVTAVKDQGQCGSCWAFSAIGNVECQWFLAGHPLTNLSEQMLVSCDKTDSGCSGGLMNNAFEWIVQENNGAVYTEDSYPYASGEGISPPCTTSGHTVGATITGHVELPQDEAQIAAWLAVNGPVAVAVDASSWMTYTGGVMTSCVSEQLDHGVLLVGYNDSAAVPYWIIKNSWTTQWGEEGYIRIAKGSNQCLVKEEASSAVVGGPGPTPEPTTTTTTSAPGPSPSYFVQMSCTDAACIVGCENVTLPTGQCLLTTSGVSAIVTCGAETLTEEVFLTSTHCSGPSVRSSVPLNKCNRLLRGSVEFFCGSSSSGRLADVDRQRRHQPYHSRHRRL
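Purified cruzain at 1.5 nM, pre-incubated 15 min with compound at room temperature in 100 mM sodium acetate pH 5.5, 5 mM DTT, 0.00005% Triton X-100. Reaction started with 2 uM Z-FR-AMC; AMC fluorescence increase over 60 s gives rate.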
Cruzain inh Det = inhibitors of Trypanosoma cruzi cruzain with detergent; P25779; purified cruzain, Z-FR-AMC fluorescence, 0.01% Triton; Potency, µM, for inactives: max response, negative = inhibition, hits mostly inhibitors; actives 0.43% (n = 200,000);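 also: plate controls were neutral wells for no effect and buffer without enzyme for full effect; nearly all actives have a fitted effect of over 40% in size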
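Cruzain (1.5 nM) preincubated 15 min at RT with compound in 100 mM sodium acetate pH 5.5, 5 mM DTT, 0.01% Triton X-100. Reaction started with 2 uM Z-FR-AMC; AMC fluorescence (ex 360/em 450 nm) change over 60 s gave rate.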
* marks the source's active call; other numbers are inactive results. Only some compounds are listed: those with a hit (about 2.5% of all), similar ones and a draw of the others. Calls follow the shape of the dose curve; as a rule, active = well fitted curve in the direction sought with a large enough effect; inconclusive = small, poorly fitted or top-dose-only effect, or another doubt; inactive = no such curve, though single readings can be large; an effect the other way counts as inactive or inconclusive. Potency is read from the fitted curve at half-maximal effect.

Results for O=C(COC(=O)CCSc1ccccc1)Nc1ccc(F)cc1Cl ?
Cruzain inh noDet: -12.0%; Cruzain inh Det: inconclusive

How did Nc1nnc(SCC(=O)NCCOc2ccccc2)s1 do in these assays?
Cruzain inh noDet: inconclusive; Cruzain inh Det: 28.2µM*

What do the screens show for `Cc1cccc(OCc2nnc(SCC(=O)N3c4ccccc4Sc4ccc(Cl)cc43)o2)c1`?
Cruzain inh noDet: 12.6µM*; Cruzain inh Det: -1.8%

What do the screens show for `CCc1ccc(-c2cc(C)no2)cc1S(=O)(=O)N1CCN(c2cccc(Cl)c2)CC1`?
Cruzain inh noDet: 25.1µM*; Cruzain inh Det: -3.0%

How did O=C(Nc1cccc(C(F)(F)F)c1)c1ccc2c(c1)nnn2C1CCCC1 do in these assays?
Cruzain inh noDet: 1.4%; Cruzain inh Det: -5.6%

What do the screens show for `Cc1nn(C(C)C(=O)NCc2ccc(OC(C)C)cc2)c(=O)c2c1sc1ccccc12` (stereo unspecified)?
Cruzain inh noDet: 27.6%; Cruzain inh Det: inconclusive

How did CCN(CC(=O)O)C(=O)c1cccnc1 do in these assays?
Cruzain inh noDet: 18.0%; Cruzain inh Det: 1.5%

Results for COc1ccc(N(C(=O)c2cccc(C)c2)S(=O)(=O)c2ccc3c(c2)n(C)c(=O)n3C)cc1 ?
Cruzain inh noDet: inconclusive; Cruzain inh Det: -4.7%

How did C=CCn1c(SCC(=O)Nc2nccs2)nnc1-c1cc2cccc(OC)c2o1 do in these assays?
Cruzain inh noDet: 25.1µM*; Cruzain inh Det: 5.5%

Results for COc1ccccc1-n1c(SCC(=O)c2ccc(O)cc2O)nc2cc([N+](=O)[O-])ccc21 ?
Cruzain inh noDet: 12.6µM*; Cruzain inh Det: -1.7%

How did FC(F)(F)c1cc(-c2ccccc2)nc(NC2CCCC2)n1 do in these assays?
Cruzain inh noDet: -5.7%; Cruzain inh Det: -0.6%

How did C[C@H](C(=O)c1ccccc1)C(c1ccccc1)N1CCOCC1 (stereo partly specified) do in these assays?
Cruzain inh noDet: 9.8%; Cruzain inh Det: 4.6%

How did COc1cccc(CNCc2c(C(=O)O)c(C)n(Cc3ccc(F)cc3Cl)c2C)c1OC do in these assays?
Cruzain inh noDet: -6.7%; Cruzain inh Det: -2.8%

How did Cc1c(N=C=O)cccc1N=C=O do in these assays?
Cruzain inh noDet: -13.8%; Cruzain inh Det: -8.9%

What do the screens show for `CCOc1ccc(-c2nnc(SCC(=O)Nc3ccc(C)cc3C)o2)cc1`?
Cruzain inh noDet: 1.8%; Cruzain inh Det: -3.6%

What do the screens show for `Cc1cccc(C(=O)NNc2ncnc3c2cnn3-c2ccc(C)cc2C)c1`?
Cruzain inh noDet: -7.6%; Cruzain inh Det: 1.4%

What do the screens show for `Cc1cc(C)cc(NC(=S)NCc2ccc3[nH]c4c(c3c2)CCCC4)c1`?
Cruzain inh noDet: 31.6µM*; Cruzain inh Det: -0.8%

How did C#CCOCCOCCOCCNc1nc(N2CCN(C(=O)[C@H]([C@@H](C)CC)n3cc(CCCN=C(N)N)nn3)CC2)nc(N2CCN(C(=O)[C@H](CCCCN)n3cc(CCCC)nn3)CC2)n1 do in these assays?
Cruzain inh noDet: inconclusive; Cruzain inh Det: 25.1µM*

Results for Cc1ccc2nc(N3C(=O)C(O)=C(C(=O)c4cc5ccccc5o4)C3c3cccs3)sc2c1 (stereo unspecified) ?
Cruzain inh noDet: 9.2%; Cruzain inh Det: 15.8µM*

How did COc1ccc(CNCc2c(C(=O)O)c(C)n(Cc3ccc(Cl)cc3)c2C)c(OC)c1 do in these assays?
Cruzain inh noDet: 2.1%; Cruzain inh Det: -2.3%

Results for Cc1ccc(C(=O)N/C(=C/c2cccc([N+](=O)[O-])c2)C(=O)NC(C)C)cc1 ?
Cruzain inh noDet: -2.1%; Cruzain inh Det: -0.1%

How did Cc1cc(C)cc(OCC(=O)Nc2cccc(-c3nc4ccccc4[nH]3)c2)c1 do in these assays?
Cruzain inh noDet: -21.2%; Cruzain inh Det: -4.5%

How did O=C1C2CCCN2c2ccc(S(=O)(=O)N3CCOCC3)cc2N1Cc1cccc(C(F)(F)F)c1 (stereo unspecified) do in these assays?
Cruzain inh noDet: 8.5%; Cruzain inh Det: -3.7%

What do the screens show for `Cc1c(NC(=O)c2ccc(N3CCCC3)c([N+](=O)[O-])c2)cccc1-c1nc2ccccc2s1`?
Cruzain inh noDet: 7.94µM*; Cruzain inh Det: -7.3%

How did S=C(Nc1ccccc1)Nc1ccc(OCc2ccccc2)cc1 do in these assays?
Cruzain inh noDet: 12.6µM*; Cruzain inh Det: 5.1%

What do the screens show for `CS(=O)(=O)Nc1nnc(SCC(=O)Nc2cccc([N+](=O)[O-])c2)s1`?
Cruzain inh noDet: 9.3%; Cruzain inh Det: -4.8%

Results for O=c1oc(-c2cccs2)nc2sc3c(c12)CCCC3 ?
Cruzain inh noDet: inconclusive; Cruzain inh Det: 3.4%

Results for Cn1c(=O)c2cc(S(=O)(=O)NC(Cc3ccccc3)C(=O)NCc3ccco3)ccc2n(C)c1=O (stereo unspecified) ?
Cruzain inh noDet: 15.8µM*; Cruzain inh Det: 20µM*

What do the screens show for `CC(/C=C1\SC(=O)N(CC(=O)Nc2cccc(O)c2)C1=O)=C\c1ccccc1`?
Cruzain inh noDet: 7.9%; Cruzain inh Det: -3.7%

Results for c1ccc(-c2nc(-c3ccccc3)c(NC3CCCCC3)o2)cc1 ?
Cruzain inh noDet: -7.0%; Cruzain inh Det: 1.8%

Results for O=C(CN1C(=O)/C(=C/c2ccccc2)SC1=S)Nc1ncc(Cc2ccccc2)s1 ?
Cruzain inh noDet: 3.98µM*; Cruzain inh Det: -2.0%

Results for CCc1ccc(NC(=O)CCS(=O)(=O)c2ccc3c(c2)n(C)c(=O)c(=O)n3C)cc1 ?
Cruzain inh noDet: 2.6%; Cruzain inh Det: -3.8%

What do the screens show for `CCOC(=O)CSc1nc2ccccc2n1CC(=O)N(C(C)C)C(C)C`?
Cruzain inh noDet: -8.4%; Cruzain inh Det: 1.1%

What do the screens show for `O=C(Nc1cccc(C(F)(F)F)c1)c1cc2nc(-c3ccccc3)cc(C(F)(F)F)n2n1`?
Cruzain inh noDet: 12.0%; Cruzain inh Det: -1.5%

Results for CCOC(=O)c1cccc(NS(=O)(=O)c2c(C)nc3sc(C)cn3c2=O)c1 ?
Cruzain inh noDet: -3.8%; Cruzain inh Det: -5.5%

Results for Cc1ccc(-c2nc3ccccn3c2Nc2ccccc2C)s1 ?
Cruzain inh noDet: 10.7%; Cruzain inh Det: -11.1%

What do the screens show for `Cc1cc(C(=O)CN2C(=O)NC(c3ccccc3)(c3ccccc3)C2=O)c(C)n1Cc1ccccc1`?
Cruzain inh noDet: 10µM*; Cruzain inh Det: -1.0%

Results for CC1CCC(NC(=O)c2ccc3c(c2)N(Cc2cccc(F)c2)C(=O)c2ccccc2S3)CC1 (stereo unspecified) ?
Cruzain inh noDet: inconclusive; Cruzain inh Det: 1.1%

How did O=C(Nc1cccc(Cl)c1)Nc1ccc(Cl)cn1 do in these assays?
Cruzain inh noDet: 25.1µM*; Cruzain inh Det: 5.1%

What do the screens show for `c1ccc(Nc2nc3ccccc3[nH]2)nc1`?
Cruzain inh noDet: 10µM*; Cruzain inh Det: 25.1µM*

What do the screens show for `CC(C)C[C@@H](CC(=O)N[C@@H](CCCN)CC(=O)N[C@@H]1CCNC[C@H]1C(=O)N[C@H](CC(=O)N[C@@H](CCC(=O)O)CC(=O)O)Cc1ccccc1)NC(=O)[C@@H]1CNCC[C@H]1N`?
Cruzain inh noDet: 8.1%; Cruzain inh Det: -0.7%

How did COc1ccccc1-n1c(SCC(=O)NC2CCS(=O)(=O)C2)nc2cc([N+](=O)[O-])ccc21 (stereo unspecified) do in these assays?
Cruzain inh noDet: inconclusive; Cruzain inh Det: -2.0%

How did COc1ccccc1-c1nnc(NC(C)=O)s1 do in these assays?
Cruzain inh noDet: 3.5%; Cruzain inh Det: 0.6%

What do the screens show for `CCOC(=O)c1cc(-c2ccccc2)n(CCCC(=O)Nc2ccccc2C)c1C`?
Cruzain inh noDet: 10.7%; Cruzain inh Det: -5.6%

How did Cc1cccc(N2C(=O)CS(=O)(=O)C23C(=O)N(Cc2c(F)cccc2Cl)c2ccccc23)c1 (stereo unspecified) do in these assays?
Cruzain inh noDet: 3.16µM*; Cruzain inh Det: -4.2%

Source: PubChem BioAssay (National Center for Advancing Translational Sciences (NCATS))
